esBAF inh – Bmi1 luciferase reporter increase in mESCs, primary screen, esBAF inhibitor project, mouse ES cells, Bmi1 luciferase knock-in, single point. reporter increase, % at 12.5 µM. 24 h; 100% = twice the neutral-well signal. hit rate 2% among 350,000; in the data active = activation above about 40%;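 note: 0% = median of the plate's neutral control wells and 100% = double that signal; a rise in the Bmi1 reporter signal indicates esBAF inhibition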
Vif imaging – HIV Vif self-association inhibitors, primary screen, imaging, HEK293T, single point; HEK293T cells, Vif self-association by quenched fluorescence, 24 h; inhibition, % at 7.49 µM; hit rate 0.35% among 340,000; in the data active = inhibition above about 50%, passing the limit was not always enough
NadD block – inhibitors of S. aureus NadD, primary screen, biochemical, colorimetric, uHTS. Nicotinate-nucleotide adenylyltransferase NadD (Staphylococcus aureus N315). purified NadD enzyme, colorimetric absorbance read-out. inhibition, % at 20 µM. hit rate 0.78% among 360,000. AID 602399, 2012; in the data active = inhibition above about 26%
SKN-1 inh – suppressors of acrylamide-induced Pgst-4::GFP reporter in worms, primary screen, SKN-1 inhibitor project, whole organism, uHTS, GFP/RFP fluorescence ratio, strain VP596; C. elegans VP596 Pgst-4::GFP/RFP ratio, 24 h; inhibition, % at 21.8 µM; hit rate 0.49% among 360,000; AID 624304, 2012;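 active = interference check ratio from 0.5 to 1.5 plus GFP to RFP signal ratio inhibition reaching or exceeding a fixed threshold, cut at about 30% in these data, passing the limit was not always enough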
SMARCA2 act – SMARCA2 (BRM) function activators, primary screen, cell-based, luminescence, high throughput; MG213 cells, MMTV-luciferase reporter, dexamethasone, overnight; activation, % at 9.1 µM; hit rate 1% among 370,000; AID 652017, 2013; in the data active = activation above about 7.8%;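 note: 0% = vehicle wells and 100% = reference activator wells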
GRIN3A LBD mod – binders of NR3A ligand-binding domain, primary screen, biophysical, differential scanning fluorimetry, uHTS. Glutamate receptor ionotropic, NMDA 3A (GRIN3A) ligand-binding domain. NR3A LBD differential scanning fluorimetry, Tm shift; 0% = protein alone, 100% = glycine-bound protein. Tm shift relative to glycine control, % at 25 µM. hit rate 2.5% among 340,000;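 active = melting temperature shift of at least 10% of the positive control shift, at one fixed dose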
* = called active by the depositor. The list is not random: actives were taken first. Their share in the collection is about 5.2%.

Screening COc1ccccc1-c1cn(CC[C@H]2CC[C@@H](NC(=O)c3ccccc3F)[C@@H](CO)O2)nn1 returned esBAF inh 8.
Screening Cc1nc2cc(C(=O)O)ccc2n1-c1ccc(F)cc1F returned esBAF inh -8, Vif imaging 5, NadD block -3, SKN-1 inh 13, SMARCA2 act 1 and GRIN3A LBD mod 15*.
Screening C(=N\Nc1nc2ccccc2s1)/c1ccc2c(c1)OCO2 returned Vif imaging 3, NadD block 0, SKN-1 inh -6, SMARCA2 act 5 and GRIN3A LBD mod 9.
`CO[C@H]1CN(C)C(=O)c2ccc(NC(=O)C3CC3)cc2OC[C@H](C)N(Cc2cccc(F)c2)C[C@H]1C` gave esBAF inh 4.
For Cc1ccc(S(=O)(=O)N(C)C[C@@H]2OCCCC[C@H](C)Oc3ccc(NS(=O)(=O)c4ccc(F)cc4)cc3C(=O)N([C@H](C)CO)C[C@H]2C)cc1 the results were esBAF inh -2.
`O=c1c(N=Nc2ccc(O)cc2)c(-c2ccccc2)[nH]n1-c1ccc([N+](=O)[O-])cc1` gave esBAF inh -4, Vif imaging -10, NadD block 40*, SKN-1 inh 3, SMARCA2 act -1 and GRIN3A LBD mod -3.
COc1ccc(NC(=S)Nc2cccc(Cl)c2)cc1OC was read as esBAF inh -1, Vif imaging 14, NadD block -2, SKN-1 inh 13, SMARCA2 act -7 and GRIN3A LBD mod -3.
Screening Cc1ccc(/C=N/NC(=O)CSc2nc3ccccc3c(=O)n2-c2ccccc2)s1 returned Vif imaging -4, NadD block -1, SKN-1 inh 7, SMARCA2 act -4 and GRIN3A LBD mod 4.
For C[C@@H]1CN([C@@H](C)CO)C(=O)c2cc(NS(=O)(=O)c3ccccc3)ccc2O[C@@H]1CN(C)CC1CCCCC1 the results were esBAF inh -2.
`Cc1ccc2c(c1)Sc1ccccc1CC2=O` gave esBAF inh 61*, Vif imaging 4, NadD block -10, SKN-1 inh 1, SMARCA2 act 1 and GRIN3A LBD mod 5.
Screening CN1CCC(N(C)CC(=O)Nc2ccccc2N2CCOCC2)CC1 returned esBAF inh -5, Vif imaging 21, NadD block 1, SKN-1 inh 40*, SMARCA2 act -2 and GRIN3A LBD mod 0.
`O=C1/C(=C/c2ccncc2)SC(=S)N1Cc1ccccc1` gave Vif imaging -1, NadD block 3, SKN-1 inh -7, SMARCA2 act -3 and GRIN3A LBD mod 21*.
Screening CC(=O)Nc1ccc2c(c1)C(=O)N(C)[C@H]1CC[C@@H](CC(=O)NCc3ccccc3)O[C@@H]1CO2 returned esBAF inh -2.
CCOC(=O)c1sc(NC(=O)c2cc(-c3ccccc3)nc3ccccc23)c(C#N)c1C was read as esBAF inh -43, Vif imaging -3, NadD block 39*, SKN-1 inh 6, SMARCA2 act 0 and GRIN3A LBD mod 24*.
`Cc1ccc(CSc2nc3ccccc3c(=O)n2Cc2ccco2)cc1` gave esBAF inh 4, Vif imaging 5, NadD block 13, SKN-1 inh 38*, SMARCA2 act -6 and GRIN3A LBD mod 2.
`O=C(NCC1CCCO1)c1sc2ccccc2c1Cl` (stereo not given) gave Vif imaging -3, NadD block -3, SKN-1 inh 20, SMARCA2 act 4 and GRIN3A LBD mod 11*.
`FC(F)Sc1ccc(NC(=S)NCc2ccccc2)cc1` gave esBAF inh -2, Vif imaging -12, NadD block -2, SKN-1 inh 9, SMARCA2 act -4 and GRIN3A LBD mod 12*.
`Cc1nn(CC(=O)Nc2sc3c(c2C#N)CCC(C(C)(C)C)C3)c(C)c1[N+](=O)[O-]` (stereo not given) gave Vif imaging 6, NadD block 24, SKN-1 inh 28, SMARCA2 act -1 and GRIN3A LBD mod 14*.
For COc1ccc(NC(=O)Nc2ccc3c(c2)C(=O)N([C@H](C)CO)C[C@@H](C)[C@@H](CN(C)Cc2ccncc2)OCCCC[C@@H](C)O3)cc1 the results were esBAF inh 6.
`COc1ccc(NC(=O)Nc2ccc3c(c2)[C@@H]2C[C@H](CC(=O)NCCc4ccccc4)O[C@@H](CO)[C@@H]2O3)cc1` gave esBAF inh 6.
Screening O=C(Nc1ccc(NC(=O)c2cccs2)cc1Cl)c1ccco1 returned Vif imaging 0, NadD block -6, SKN-1 inh 4, SMARCA2 act -1 and GRIN3A LBD mod 4.
COc1ccc(Oc2nccc(-c3ccccc3)c2C#N)cc1 was read as esBAF inh 55*, Vif imaging -1, NadD block -8, SKN-1 inh 7, SMARCA2 act 1 and GRIN3A LBD mod 9.
`COc1ccc(CN(C)C[C@@H]2Oc3c(NS(=O)(=O)c4cn(C)cn4)cccc3C(=O)N([C@H](C)CO)C[C@@H]2C)cc1` gave esBAF inh -2.
For C[C@H]1CN([C@@H](C)CO)C(=O)c2cc(-c3ccncc3)cnc2O[C@@H]1CN(C)Cc1ccc(F)cc1 the results were esBAF inh -2.
For CC(C)(C)c1ccc(/C=C/C(=O)Nc2cccnc2)cc1 the results were esBAF inh 26, Vif imaging -13, NadD block -4, SKN-1 inh 14, SMARCA2 act 3 and GRIN3A LBD mod -14.
Screening COc1ccc(NC(=S)NNC(=O)CNc2ccc(Cl)cc2)cc1 returned Vif imaging -7, NadD block 4, SKN-1 inh 4, SMARCA2 act -4 and GRIN3A LBD mod 12*.

Screening results (PubChem)
